Targets with a hit are over-represented here; the source holds about 7,900 in all. About 0.6% of all pairs of compound and target were hits. Values without a mark were called inactive.
Legend:
Assay in all cases: log2 fold change, soluble protein after heating vs DMSO (PISA); higher = thermal stabilisation; K562 cells, 10 uM, 30 min; active = over 0.2 and 3.5 SD of the protein, either way, in both replicates (recomputed)
IRAK-1-4 Inhibitor I = compound: C1COCCN1CCN2C3=CC=CC=C3N=C2NC(=O)C4=CC(=CC=C4)[N+](=O)[O-] [IRAK-1-4 Inhibitor I]
Procedure, shortened: (§1)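 Thermal stability values are relative to control samples and come from duplicates. They are expressed as log2 fold changes. For measurement, K562 cells (2×10^6 cells/mL) received 10 μM compound for 30 min, and aliquots were heated for 3 min over 48°C-58°C, pooled, and extracted at 4°C in PBS with 0.5% NP-40. Soluble protein, the supernatant after 21,000xg for 90 min, was quantified by TMTpro 16plex LC-MS/MS with equalised channel sums.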

ibrutinib = compound: C=CC(=O)N1CCC[C@@H](n2nc(-c3ccc(Oc4ccccc4)cc3)c3c(N)ncnc32)C1 [ibrutinib]
Procedure, shortened: as §1

[1] = compound: CC(=O)c1cnc2ccc(-c3cc(Cl)c(O)c(Cl)c3)nc2c1N[C@H]1CC[C@H](CN(C)C)CC1
Procedure, shortened: as §1

ralimetinib = compound: CC(C)(C)Cn1c(N)nc2ccc(-c3[nH]c(C(C)(C)C)nc3-c3ccc(F)cc3)nc21 [ralimetinib]
Procedure, shortened: as §1

[2] = compound: CC(C)(O)CC(=O)NCCn1ccc2ncnc(Nc3ccc(Oc4cccc(C(F)(F)F)c4)c(Cl)c3)c21
Procedure, shortened: as §1

[3] = compound: CC(C)C1=C2N=C(C=C(N2N=C1)NCC3=CC=CC=C3)NCCCCCCN
Procedure, shortened: as §1

[4] = compound: CC(C)C[C@@H](C=O)NC(=O)[C@H](CC(C)C)NC(=O)[C@H](CC(C)C)NC(=O)OCc1ccccc1
Procedure, shortened: as §1

pinometostat = compound: CC(C)N(C[C@H]1O[C@@H](n2cnc3c(N)ncnc32)[C@H](O)[C@@H]1O)[C@H]1C[C@@H](CCc2nc3cc(C(C)(C)C)ccc3[nH]2)C1 [pinometostat]
Procedure, shortened: as §1

[5] = compound: CC1=C(C(CC(=O)N1)C2=CC=C(C=C2)C(F)(F)F)C(=O)NC3=C(C=C4C(=C3)C=NN4)F
Procedure, shortened: as §1

[6] = compound: CC1=C(C2=C(C=C1)C(=O)C3=CC=CC=C3N2CCCN)C
Procedure, shortened: as §1

[7] = compound: CC1=C(C=C(C=C1)NC(=O)C2=CC(=CC=C2)C(C)(C)C#N)NC3=CC4=C(C=C3)N=CN(C4=O)C
Procedure, shortened: as §1

[8] = compound: CC1=C(C=C(C=C1)NC(=O)C2=CC(=CC=C2)N(C)C)NC(=O)C3=CC=C(C=C3)O
Procedure, shortened: as §1

[9] = compound: CC1=CC=C(C=C1)SC2=C3C=C(SC3=CN=C2)C(=O)N
Procedure, shortened: as §1

[10] = compound: CC1=NC(=CC=C1)C2=C(N=C(N2)C(C)(C)C)C3=CC4=NC=CN=C4C=C3
Procedure, shortened: as §1

Nexturastat A = compound: CCCCN(Cc1ccc(C(=O)NO)cc1)C(=O)Nc1ccccc1 [Nexturastat A]
Procedure, shortened: as §1

vemurafenib = compound: CCCS(=O)(=O)Nc1ccc(F)c(C(=O)c2c[nH]c3ncc(-c4ccc(Cl)cc4)cc23)c1F [vemurafenib]
Procedure, shortened: as §1

[11] = compound: CCCS(=O)(=O)Nc1ccc(F)c(C(=O)c2c[nH]c3ncc(Cl)cc23)c1F
Procedure, shortened: as §1

[12] = compound: CCCc1cc(C)[nH]c(=O)c1CNC(=O)c1cc(-c2ccnc(N3CCN(C)CC3)c2)cc2c1cnn2C(C)C
Procedure, shortened: as §1

givinostat = compound: CCN(CC)Cc1ccc2cc(COC(=O)Nc3ccc(C(=O)NO)cc3)ccc2c1 [givinostat]
Procedure, shortened: as §1

barasertib = compound: CCN(CCCOc1ccc2c(Nc3cc(CC(=O)Nc4cccc(F)c4)[nH]n3)ncnc2c1)CCOP(=O)(O)O [barasertib]
Procedure, shortened: as §1

RNPEP (UniProt Q9H4A4)
UniProt Q9H4A4, sequence (Q9H4A4 whole entry, looked up): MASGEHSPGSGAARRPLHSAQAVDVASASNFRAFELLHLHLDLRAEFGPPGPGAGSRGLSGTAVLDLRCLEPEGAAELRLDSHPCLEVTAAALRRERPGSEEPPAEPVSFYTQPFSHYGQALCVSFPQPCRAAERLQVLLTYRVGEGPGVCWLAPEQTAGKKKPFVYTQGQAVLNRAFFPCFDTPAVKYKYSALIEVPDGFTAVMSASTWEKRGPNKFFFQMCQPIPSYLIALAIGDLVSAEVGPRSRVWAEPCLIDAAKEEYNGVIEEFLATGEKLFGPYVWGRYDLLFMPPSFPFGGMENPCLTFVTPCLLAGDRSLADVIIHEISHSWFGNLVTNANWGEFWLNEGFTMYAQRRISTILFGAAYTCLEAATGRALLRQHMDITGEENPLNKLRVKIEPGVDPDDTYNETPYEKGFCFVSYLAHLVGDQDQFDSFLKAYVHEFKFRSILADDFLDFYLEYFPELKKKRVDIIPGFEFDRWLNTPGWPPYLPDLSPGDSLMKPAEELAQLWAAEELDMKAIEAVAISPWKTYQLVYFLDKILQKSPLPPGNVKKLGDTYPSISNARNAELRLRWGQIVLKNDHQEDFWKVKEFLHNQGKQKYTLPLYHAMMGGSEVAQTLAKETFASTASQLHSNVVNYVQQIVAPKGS
log2 fold change (IRAK-1-4 Inhibitor I): -0.004
log2 fold change (ibrutinib): -0.018
log2 fold change [1]: 0.02
log2 fold change (ralimetinib): 0.011
log2 fold change [2]: -0.055
log2 fold change [3]: -0.182
log2 fold change [4]: -0.021
log2 fold change (pinometostat): 0.018
log2 fold change [5]: 0.004
log2 fold change [6]: 0.137
log2 fold change [7]: 0.032
log2 fold change [8]: -0.024
log2 fold change [9]: 0.002
log2 fold change [10]: 0.023
log2 fold change (Nexturastat A): -0.023
log2 fold change (vemurafenib): 0.058
log2 fold change [11]: 0.052
log2 fold change [12]: -0.013
log2 fold change (givinostat): -0.112
log2 fold change (barasertib): 0.036

RPTOR (UniProt Q8N122)
UniProt Q8N122, sequence (Q8N122 whole entry, looked up): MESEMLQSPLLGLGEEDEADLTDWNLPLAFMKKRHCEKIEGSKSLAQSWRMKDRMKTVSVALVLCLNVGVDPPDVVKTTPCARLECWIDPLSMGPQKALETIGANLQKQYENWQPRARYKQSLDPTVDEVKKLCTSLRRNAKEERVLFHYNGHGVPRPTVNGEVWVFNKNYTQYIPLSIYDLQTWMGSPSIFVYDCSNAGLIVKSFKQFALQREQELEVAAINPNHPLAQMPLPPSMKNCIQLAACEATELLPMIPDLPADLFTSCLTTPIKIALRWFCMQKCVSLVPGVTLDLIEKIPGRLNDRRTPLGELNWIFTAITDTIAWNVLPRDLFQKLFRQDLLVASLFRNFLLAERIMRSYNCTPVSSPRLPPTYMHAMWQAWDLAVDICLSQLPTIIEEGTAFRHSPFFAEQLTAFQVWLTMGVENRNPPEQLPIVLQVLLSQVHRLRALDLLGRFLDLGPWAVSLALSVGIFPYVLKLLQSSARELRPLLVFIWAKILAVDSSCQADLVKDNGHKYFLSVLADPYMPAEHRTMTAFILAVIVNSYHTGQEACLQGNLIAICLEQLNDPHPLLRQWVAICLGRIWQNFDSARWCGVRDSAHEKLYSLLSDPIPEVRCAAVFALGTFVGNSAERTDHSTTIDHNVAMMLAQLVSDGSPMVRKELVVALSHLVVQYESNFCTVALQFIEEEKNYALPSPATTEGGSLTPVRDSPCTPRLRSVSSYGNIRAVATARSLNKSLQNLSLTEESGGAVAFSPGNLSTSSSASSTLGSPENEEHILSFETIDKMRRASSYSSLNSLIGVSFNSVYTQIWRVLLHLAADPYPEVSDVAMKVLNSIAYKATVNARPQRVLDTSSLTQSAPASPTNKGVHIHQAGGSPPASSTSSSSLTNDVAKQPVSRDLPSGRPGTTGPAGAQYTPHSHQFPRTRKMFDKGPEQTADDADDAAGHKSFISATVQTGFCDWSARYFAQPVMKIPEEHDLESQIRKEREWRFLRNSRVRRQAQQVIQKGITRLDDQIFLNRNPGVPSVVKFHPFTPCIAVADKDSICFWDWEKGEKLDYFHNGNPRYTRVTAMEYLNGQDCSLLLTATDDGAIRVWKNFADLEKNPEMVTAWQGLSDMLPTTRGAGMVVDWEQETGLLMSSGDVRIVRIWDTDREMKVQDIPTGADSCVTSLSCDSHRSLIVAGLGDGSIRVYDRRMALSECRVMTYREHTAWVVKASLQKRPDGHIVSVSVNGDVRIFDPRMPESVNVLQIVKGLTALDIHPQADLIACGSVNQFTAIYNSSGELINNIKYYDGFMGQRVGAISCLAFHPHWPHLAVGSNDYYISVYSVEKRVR
log2 fold change (IRAK-1-4 Inhibitor I): 0
log2 fold change (ibrutinib): 0.051
log2 fold change [1]: -0.145
log2 fold change (ralimetinib): -0.022
log2 fold change [2]: -0.129
log2 fold change [3]: -0.187
log2 fold change [4]: -0.011
log2 fold change (pinometostat): -0.012
log2 fold change [5]: -0.03
log2 fold change [6]: 0.009
log2 fold change [7]: 0.009
log2 fold change [8]: 0.019
log2 fold change [9]: 0.027
log2 fold change [10]: 0.025
log2 fold change (Nexturastat A): -0.018
log2 fold change (vemurafenib): 0.017
log2 fold change [11]: 0.09
log2 fold change [12]: 0.012
log2 fold change (givinostat): -0.007
log2 fold change (barasertib): -0.007

RNASEH2A (UniProt O75792)
UniProt O75792, sequence (O75792 whole entry, looked up): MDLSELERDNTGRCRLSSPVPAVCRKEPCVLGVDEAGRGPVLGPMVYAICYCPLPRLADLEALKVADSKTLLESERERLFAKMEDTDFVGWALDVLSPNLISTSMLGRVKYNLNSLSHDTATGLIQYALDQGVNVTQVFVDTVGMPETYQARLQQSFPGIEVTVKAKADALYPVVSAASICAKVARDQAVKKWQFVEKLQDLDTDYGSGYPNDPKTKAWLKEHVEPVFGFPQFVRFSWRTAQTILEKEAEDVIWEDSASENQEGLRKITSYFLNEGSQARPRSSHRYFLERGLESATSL
log2 fold change (IRAK-1-4 Inhibitor I): 0
log2 fold change (ibrutinib): 0.008
log2 fold change [1]: -0.07
log2 fold change (ralimetinib): -0.08
log2 fold change [2]: -0.029
log2 fold change [3]: -0.122
log2 fold change [4]: 0.074
log2 fold change (pinometostat): -0.003
log2 fold change [5]: 0.001
log2 fold change [6]: 0.042
log2 fold change [7]: -0.023
log2 fold change [8]: -0.018
log2 fold change [9]: 0.022
log2 fold change [10]: 0.046
log2 fold change (Nexturastat A): 0.142
log2 fold change (vemurafenib): -0.102
log2 fold change [11]: -0.024
log2 fold change [12]: -0.063
log2 fold change (givinostat): 0.046
log2 fold change (barasertib): 0.039

RCN3 (UniProt Q96D15)
UniProt Q96D15, sequence (Q96D15 whole entry, looked up): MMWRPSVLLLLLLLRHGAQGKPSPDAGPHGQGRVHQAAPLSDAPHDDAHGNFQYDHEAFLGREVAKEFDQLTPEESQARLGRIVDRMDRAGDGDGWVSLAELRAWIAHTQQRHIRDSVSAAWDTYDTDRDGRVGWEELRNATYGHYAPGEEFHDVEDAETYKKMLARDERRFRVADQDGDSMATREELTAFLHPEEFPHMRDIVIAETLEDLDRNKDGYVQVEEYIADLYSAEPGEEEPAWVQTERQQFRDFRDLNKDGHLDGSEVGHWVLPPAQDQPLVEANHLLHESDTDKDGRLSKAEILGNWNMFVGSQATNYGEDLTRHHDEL
log2 fold change (IRAK-1-4 Inhibitor I): 0.131
log2 fold change (ibrutinib): 0.075
log2 fold change [1]: -0.048
log2 fold change (ralimetinib): -0.013
log2 fold change [2]: 0.013
log2 fold change [3]: 0.047
log2 fold change [4]: 0.026
log2 fold change (pinometostat): -0.035
log2 fold change [5]: 0.05
log2 fold change [6]: -0.031
log2 fold change [7]: -0.055
log2 fold change [8]: 0.029
log2 fold change [9]: -0.028
log2 fold change [10]: -0.073
log2 fold change (Nexturastat A): 0.077
log2 fold change (vemurafenib): -0.003
log2 fold change [11]: -0.053
log2 fold change [12]: -0.145
log2 fold change (givinostat): -0.023
log2 fold change (barasertib): -0.011

RIOK2 (UniProt Q9BVS4)
UniProt Q9BVS4, sequence (Q9BVS4 whole entry, looked up): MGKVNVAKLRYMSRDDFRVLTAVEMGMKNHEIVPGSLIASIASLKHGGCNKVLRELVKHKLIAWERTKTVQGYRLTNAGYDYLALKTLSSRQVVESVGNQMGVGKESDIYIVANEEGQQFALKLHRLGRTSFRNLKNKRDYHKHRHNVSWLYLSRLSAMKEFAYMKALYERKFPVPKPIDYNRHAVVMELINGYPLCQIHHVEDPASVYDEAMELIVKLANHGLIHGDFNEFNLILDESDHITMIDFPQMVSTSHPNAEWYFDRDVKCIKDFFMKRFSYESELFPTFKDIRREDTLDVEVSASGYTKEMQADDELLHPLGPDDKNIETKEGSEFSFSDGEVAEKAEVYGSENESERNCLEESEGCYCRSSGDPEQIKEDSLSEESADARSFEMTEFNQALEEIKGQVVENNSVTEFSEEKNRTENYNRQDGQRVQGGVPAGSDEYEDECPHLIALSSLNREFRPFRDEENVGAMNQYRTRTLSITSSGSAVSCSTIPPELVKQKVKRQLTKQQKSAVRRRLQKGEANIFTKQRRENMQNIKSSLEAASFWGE
log2 fold change (IRAK-1-4 Inhibitor I): -0.061
log2 fold change (ibrutinib): 0.013
log2 fold change [1]: 0.465 (active)
log2 fold change (ralimetinib): 0.119
log2 fold change [2]: 0
log2 fold change [3]: -0.014
log2 fold change [4]: 0.084
log2 fold change (pinometostat): 0.132
log2 fold change [5]: -0.014
log2 fold change [6]: -0.068
log2 fold change [7]: 0.035
log2 fold change [8]: 0.006
log2 fold change [9]: -0.046
log2 fold change [10]: -0.021
log2 fold change (Nexturastat A): 0.178
log2 fold change (vemurafenib): -0.001
log2 fold change [11]: -0.007
log2 fold change [12]: 0.056
log2 fold change (givinostat): 0.035
log2 fold change (barasertib): 0

SETMAR (UniProt Q53H47)
UniProt Q53H47, sequence (Q53H47 whole entry, looked up): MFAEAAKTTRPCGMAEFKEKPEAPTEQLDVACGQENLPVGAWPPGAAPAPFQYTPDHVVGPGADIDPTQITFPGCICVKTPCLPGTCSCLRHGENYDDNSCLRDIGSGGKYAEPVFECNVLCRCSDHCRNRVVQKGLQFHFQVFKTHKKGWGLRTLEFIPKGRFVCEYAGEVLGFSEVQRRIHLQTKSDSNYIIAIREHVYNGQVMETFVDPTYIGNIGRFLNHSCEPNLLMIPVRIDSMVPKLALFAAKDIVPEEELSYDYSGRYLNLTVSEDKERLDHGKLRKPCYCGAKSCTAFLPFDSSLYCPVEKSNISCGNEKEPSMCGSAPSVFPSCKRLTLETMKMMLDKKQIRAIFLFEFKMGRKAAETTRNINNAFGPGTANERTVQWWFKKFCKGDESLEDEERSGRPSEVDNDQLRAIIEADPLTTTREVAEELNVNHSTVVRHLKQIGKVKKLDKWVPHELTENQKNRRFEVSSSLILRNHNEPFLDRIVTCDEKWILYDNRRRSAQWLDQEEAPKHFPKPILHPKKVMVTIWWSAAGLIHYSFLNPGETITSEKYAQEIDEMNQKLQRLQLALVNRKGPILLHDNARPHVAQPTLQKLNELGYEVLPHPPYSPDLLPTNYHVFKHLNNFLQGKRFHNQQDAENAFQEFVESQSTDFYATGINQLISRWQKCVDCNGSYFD
log2 fold change (IRAK-1-4 Inhibitor I): 0.093
log2 fold change (ibrutinib): -0.04
log2 fold change [1]: -0.135
log2 fold change (ralimetinib): -0.025
log2 fold change [2]: 0.047
log2 fold change [3]: 0.227
log2 fold change [4]: -0.061
log2 fold change (pinometostat): 0.078
log2 fold change [5]: 0.012
log2 fold change [6]: 0.509 (active)
log2 fold change [7]: 0.128
log2 fold change [8]: 0.061
log2 fold change [9]: -0.023
log2 fold change [10]: -0.049
log2 fold change (Nexturastat A): -0.041
log2 fold change (vemurafenib): 0.018
log2 fold change [11]: 0.021
log2 fold change [12]: 0.01
log2 fold change (givinostat): -0.036
log2 fold change (barasertib): 0.051

RBM17 (UniProt Q96I25)
UniProt Q96I25, sequence (Q96I25 whole entry, looked up): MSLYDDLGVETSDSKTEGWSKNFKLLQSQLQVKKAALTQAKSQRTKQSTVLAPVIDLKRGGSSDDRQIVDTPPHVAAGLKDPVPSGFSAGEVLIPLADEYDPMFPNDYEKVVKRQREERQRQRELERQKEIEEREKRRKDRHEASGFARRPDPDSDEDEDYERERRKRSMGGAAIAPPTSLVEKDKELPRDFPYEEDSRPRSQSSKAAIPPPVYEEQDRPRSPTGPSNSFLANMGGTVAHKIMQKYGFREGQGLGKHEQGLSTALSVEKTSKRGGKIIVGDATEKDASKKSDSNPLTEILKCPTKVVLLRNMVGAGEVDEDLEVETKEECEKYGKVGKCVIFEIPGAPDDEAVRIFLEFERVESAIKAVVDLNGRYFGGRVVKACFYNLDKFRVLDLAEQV
log2 fold change (IRAK-1-4 Inhibitor I): -0.037
log2 fold change (ibrutinib): 0.114
log2 fold change [1]: -0.179
log2 fold change (ralimetinib): 0.158
log2 fold change [2]: -0.077
log2 fold change [3]: -0.053
log2 fold change [4]: 0.029
log2 fold change (pinometostat): 0.11
log2 fold change [5]: -0.005
log2 fold change [6]: 0.012
log2 fold change [7]: -0.004
log2 fold change [8]: -0.036
log2 fold change [9]: 0.057
log2 fold change [10]: 0.012
log2 fold change (Nexturastat A): 0.007
log2 fold change (vemurafenib): 0.068
log2 fold change [11]: 0.118
log2 fold change [12]: 0.013
log2 fold change (givinostat): 0.028
log2 fold change (barasertib): 0.043

RDH13 (UniProt Q8NBN7)
UniProt Q8NBN7, sequence (Q8NBN7 whole entry, looked up): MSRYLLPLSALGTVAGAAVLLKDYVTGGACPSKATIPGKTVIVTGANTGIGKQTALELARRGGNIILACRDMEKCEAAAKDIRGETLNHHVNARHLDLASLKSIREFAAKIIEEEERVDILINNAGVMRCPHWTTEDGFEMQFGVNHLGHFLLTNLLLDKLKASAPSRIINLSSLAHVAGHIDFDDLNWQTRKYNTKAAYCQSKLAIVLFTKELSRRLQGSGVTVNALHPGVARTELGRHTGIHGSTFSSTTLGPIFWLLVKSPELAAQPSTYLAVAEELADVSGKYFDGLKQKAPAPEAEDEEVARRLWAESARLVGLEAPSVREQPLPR
log2 fold change (IRAK-1-4 Inhibitor I): 0.012
log2 fold change (ibrutinib): 0.03
log2 fold change [1]: -0.054
log2 fold change (ralimetinib): -0.031
log2 fold change [2]: -0.061
log2 fold change [3]: -0.184
log2 fold change [4]: -0.029
log2 fold change (pinometostat): -0.057
log2 fold change [5]: -0.051
log2 fold change [6]: 0.111
log2 fold change [7]: 0.011
log2 fold change [8]: -0.082
log2 fold change [9]: 0.045
log2 fold change [10]: 0.078
log2 fold change (Nexturastat A): -0.046
log2 fold change (vemurafenib): 0.044
log2 fold change [11]: 0.019
log2 fold change [12]: -0.01
log2 fold change (givinostat): -0.002
log2 fold change (barasertib): 0.033

Reference: the supplement of paper PMC10849652
